The list is not random: actives were taken first. Their share in the collection is about 2.4%.
C diff HTS: blocks growth of Clostridium difficile | 0.25% of 86,000 active | Clostridium difficile clinical isolate growth, OD600, 24 h; hits give low values | AID 1259249 | growth activity, negative = inhibition, % at 16 µg/mL (by protocol);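 active means mean growth activity at or below -80% and every replicate also at or below -80%; inconclusive means mean at or below -80% but some replicate above -80%; inactive means mean growth activity above -80%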;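 further: 0% = DMSO wells and -100% = levofloxacin 16 µg/mL wells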
Pf Dd2 inh: inhibitors of Plasmodium falciparum Dd2 growth. P. falciparum Dd2 growth, SYBR Green, 72 h; hits give low values. activity change, % at 10 µM. 2.3% of 94,000 active; in the data active means activity change below about -80%; inconclusive means no clear call, values can overlap the other calls
* hit, by the source's call; ? = inconclusive; / = not tested or not shown; ! = not active in a repeat.

SMILES	C diff HTS	Pf Dd2 inh
COc1ccc2c3c(n(C)c2c1)[C@H](CO)N(Cc1ccc2c(c1)OCO2)CC31CN(C(=O)c2ccc3c(c2)OCO3)C1	4.0	-88.4*
C[C@@H]1CN([C@@H](C)CO)C(=O)Cc2cc(NC(=O)Nc3ccccc3)ccc2O[C@H]1CN(C)Cc1ccc(Oc2ccccc2)cc1	29.2	-87.1*
C[C@H]1CN([C@@H](C)CO)C(=O)c2cc(C#CCc3ccccc3)cnc2O[C@H]1CN(C)CC1CC1	/	-56.7
Cc1ccc(S(=O)(=O)Nc2ccc3c(c2)C(=O)N([C@@H](C)CO)C[C@@H](C)[C@@H](CN(C)C(=O)Nc2ccc(C(F)(F)F)cc2)OCCCC[C@H](C)O3)cc1	-5.8	-82.0*
C[C@H](CO)N1C[C@H](C)[C@@H](CN(C)Cc2ccc(C(F)(F)F)cc2)OCCCC[C@H](C)Oc2ccc(NC(=O)CCCN(C)C)cc2C1=O	6.1	-77.1
Cc1noc(C)c1S(=O)(=O)Nc1ccc2c(c1)CC(=O)N([C@H](C)CO)C[C@@H](C)[C@@H](CN(C)Cc1ccc(C(=O)Nc3ccccc3N)cc1)O2	13.8	-88.5*
CC(C)NC(=O)N(C)C[C@@H]1OCCCC[C@@H](C)Oc2ccc(NC(=O)CCC(F)(F)F)cc2C(=O)N([C@H](C)CO)C[C@H]1C	2.0	-10.5
C[C@H](CO)N1C[C@H](C)[C@H](CN(C)S(=O)(=O)c2cccc(F)c2)Oc2ncc(C#Cc3ccc(F)cc3)cc2C1=O	6.5	-68.3
Cc1ccccc1-c1ccc2c(c1)O[C@H](CN(C)Cc1ccncc1)[C@H](C)CN([C@H](C)CO)S2(=O)=O	2.2	-43.6
C[C@H]1CN([C@@H](C)CO)S(=O)(=O)c2ccc(-c3ccc(F)cc3)cc2O[C@H]1CN(C)CC1CC1	3.3	-82.0*
C[C@@H]1CN([C@@H](C)CO)C(=O)c2cc(NC(=O)Nc3ccc(C(F)(F)F)cc3)ccc2O[C@@H](C)CCCCO[C@@H]1CN(C)CC1CCCCC1	-12.0	-48.6
CC(C)NC(=O)Nc1ccc2c(c1)CC(=O)N([C@H](C)CO)C[C@@H](C)[C@@H](CN(C)C(=O)Nc1cccc3ccccc13)O2	5.8	19.6
COc1ccc(C#Cc2ccc3c(c2)[C@@H]2[C@@H](CCN2C(=O)C2CC2)[C@H](CO)N3)cc1	18.2	-89.5*
COc1ccccc1-c1ccc2c(c1)O[C@H](CN(C)S(=O)(=O)c1ccc(F)cc1)[C@@H](C)CN([C@@H](C)CO)S2(=O)=O	2.9	-67.9
Cc1noc(C)c1S(=O)(=O)Nc1ccc2c(c1)C(=O)N([C@H](C)CO)C[C@H](C)[C@H](CN(C)Cc1ccc(Cl)c(Cl)c1)OCCCC[C@@H](C)O2	-0.1	-28.0
COc1ccc(S(=O)(=O)Nc2ccc3c(c2)C(=O)N([C@H](C)CO)C[C@H](C)[C@@H](CN(C)S(=O)(=O)c2ccc(C)cc2)OCCCC[C@@H](C)O3)cc1	/	-41.0
C[C@@H]1CN([C@@H](C)CO)C(=O)c2cc(C#CCc3ccccc3)cnc2O[C@@H]1CN(C)CC1CC1	12.2	-74.3
CN1C(=O)c2cc(NC(=O)Nc3ccc(Cl)cc3)ccc2OC[C@@H]2O[C@H](CC(=O)NCCN3CCCCC3)CC[C@@H]21	9.3	-22.8
CN1C(=O)c2cc(NC(=O)c3cccs3)ccc2OC[C@H]2O[C@H](CC(=O)NCC3CC3)CC[C@@H]21	-3.2	-20.7
C[C@H](CO)N1C[C@H](C)[C@@H](CN(C)C(=O)Nc2cccc(C(F)(F)F)c2)OCc2ccccc2-c2ccccc2C1=O	23.9	-64.6
CN(C)CC(=O)N1C[C@H]2[C@@H](c3ccccc31)[C@@H](CO)N2C(=O)c1ccccn1	5.5	-7.4
N#Cc1ccc(-c2ccc3c(c2)[C@H]2[C@H](CCN2C(=O)C2CCCC2)[C@H](CO)N3)cc1	-6.3	-85.8*
CCN(C[C@H]1N[C@H](CO)[C@H]1c1ccc(-c2ccc(F)cc2)cc1)C(=O)COC	4.6	-55.5
COc1ccccc1C#Cc1ccc([C@H]2[C@@H](CO)N3CCCCN(C(=O)C4CC4)C[C@@H]23)cc1	-7.3	-59.5
COc1cccc(NC(=O)N[C@@H]2C=C[C@@H](CC(=O)Nc3ccccc3)O[C@@H]2CO)c1	0.2	-42.5
SMILES	C diff HTS	Pf Dd2 inh
C[C@H]1CN([C@@H](C)CO)C(=O)c2ccccc2-c2ccccc2CO[C@H]1CN(C)Cc1cccc(C(F)(F)F)c1	8.2	-78.7
C[C@@H]1CN([C@H](C)CO)C(=O)c2cc(NS(=O)(=O)c3ccccc3)ccc2O[C@@H]1CN(C)S(=O)(=O)c1ccc(Cl)cc1	/	-12.5
C[C@H](O)C#Cc1cnc2c(c1)C(=O)N([C@@H](C)CO)C[C@@H](C)[C@@H](CN(C)C(=O)Cc1ccncc1)O2	-3.8	-95.2*
C[C@@H]1CN([C@@H](C)CO)C(=O)c2ccccc2-c2ccccc2CO[C@H]1CN(C)Cc1ccccc1C(F)(F)F	29.8	-89.6*
COc1ccc(NC(=O)Nc2ccc3c(c2)CC(=O)N([C@H](C)CO)C[C@H](C)[C@@H](CN(C)Cc2ccc(Oc4ccccc4)cc2)O3)cc1	2.6	-76.0
C[C@@H]1CCCCO[C@@H](CN(C)Cc2ccc(C(=O)O)cc2)[C@@H](C)CN([C@H](C)CO)C(=O)c2cc(NC(=O)CCCN(C)C)ccc2O1	-17.0	41.4
COc1ccc(S(=O)(=O)N2CC3(CN(C(=O)CN(C)C)[C@H](CO)c4c3c3ccc(OC)cc3n4C)C2)cc1	-4.7	-84.1*
C[C@H]1CN([C@@H](C)CO)C(=O)Cc2cc(N(C)C)ccc2O[C@@H]1CN(C)C(=O)Nc1cccc2ccccc12	0.3	-10.6
COc1ccc2c3c([nH]c2c1)[C@@H](CO)N(Cc1cc(F)ccc1F)CC31CCN(C(C)=O)CC1	5.5	-83.0*
O=C(C[C@H]1CC[C@H]2[C@@H](COC[C@H](O)CN2C(=O)Nc2ccc(C(F)(F)F)cc2)O1)NCCc1ccncc1	-17.7	-6.6
COc1cccc(S(=O)(=O)N2C[C@@H]3N[C@H](C2)C3c2ccc(-c3cccc(C)c3)cc2)c1 (stereo partly drawn)	-94.3*!	10.9
CCNC(=O)Nc1ccc2c(c1)C(=O)N(C)[C@H]1CC[C@H](CC(=O)NCCOC)O[C@@H]1CO2	5.5	16.9
COc1ccc2c3c(n(C)c2c1)[C@@H](CO)N(C(=O)C1CCC1)CC31CCN(C(=O)Nc2cccc(F)c2)CC1	1.1	-85.8*
COc1ccc(S(=O)(=O)Nc2cccc3c2O[C@H](CN(C)Cc2ccc(-c4ccccc4)cc2)[C@@H](C)CN([C@H](C)CO)C3=O)cc1	4.9	-91.2*
C[C@@H]1CN([C@@H](C)CO)C(=O)Cc2cc(NC(=O)Nc3ccc(F)cc3)ccc2O[C@@H]1CN(C)Cc1ccccc1	1.1	-35.7
C[C@@H]1CCCCO[C@@H](CN(C)CC2CCCCC2)[C@@H](C)CN([C@@H](C)CO)C(=O)c2cc(NC(=O)Nc3ccc(C(F)(F)F)cc3)ccc2O1	-57.6	-52.6
COc1ccc2c3c(n(C)c2c1)[C@@H](CO)N(Cc1ccncc1)CC31CCN(C(=O)C2CC2)CC1	/	19.0
CCCNC(=O)N1CC2(CN(C(=O)Cc3cccnc3)C2)c2c([nH]c3cc(OC)ccc23)[C@@H]1CO	-6.4	-3.1
CCCN(C)C[C@H]1OCCCC[C@@H](C)Oc2ccc(NC(=O)Nc3ccc(C(F)(F)F)cc3)cc2C(=O)N([C@@H](C)CO)C[C@H]1C	-107.0*	-77.1
CC(C)(C)S(=O)N1Cc2cc(C(=O)Nc3ccc(-c4ccccc4)cc3)nc(-c3cccc(-c4cccc(F)c4)c3)c2[C@@H]1CCO (stereo partly drawn)	-17.1	-63.6
C[C@@H]1CN([C@@H](C)CO)C(=O)c2cc(-c3cncnc3)cnc2O[C@H]1CN(C)C(=O)Cc1ccccc1	-3.3	12.1
COc1ccc(NC(=O)Nc2ccc3c(c2)C(=O)N([C@@H](C)CO)C[C@@H](C)[C@H](CN(C)Cc2ccc(C(F)(F)F)cc2)OCCCC[C@@H](C)O3)cc1	7.4	-85.5*
COc1ccc2c3c(n(C)c2c1)[C@H](CO)N(Cc1cc(F)ccc1F)CC31CCN(C(C)=O)CC1	-1.4	-63.7

Compound activity from PubChem BioAssay.
